# According to PubChem BioAssay (NCI):
# About 79,000 compounds went through this panel and 15% of them were active in at least one assay; those are over-represented in the sample as a whole. A number with no mark means an inactive call. Calls of active or inactive are those of the source. Rule as the data show it: active = growth inhibition above about 70%; inactive = the rest.
# How the values were obtained:
# [1] = NCI Yeast Anticancer Drug Screen. Data for the rad50 strain (AID 155);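 also: 0% = growth of vehicle-only cultures of the same strain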; settings: S. cerevisiae rad50 strain growth inhibition, hits give high values
# How it was run: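 Readout: growth inhibition relative to vehicle-treated cultures. Compound exposure was carried out in a genetically defined yeast strain deficient in DNA damage repair.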
# [2] = NCI Yeast Anticancer Drug Screen. Data for the mec2-1 strain (AID 157); settings: S. cerevisiae mec2-1 strain, hits give high values
# How it was run: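 Each compound was tested on mec2-1 yeast, a strain altered in DNA damage repair or cell cycle control. Growth inhibition is reported relative to vehicle.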
# [3] = NCI Yeast Anticancer Drug Screen. Data for the sgs1 mgt1 strain (AID 161);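 also: 0% = growth of cultures given vehicle only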; settings: S. cerevisiae sgs1 mgt1 strain, hits give high values
# How it was run: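 Genetically altered yeast, compound exposure, growth inhibition relative to vehicle.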
# [4] = NCI Yeast Anticancer Drug Screen. Data for the cln2 rad14 strain (AID 165);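 also: 0% = growth equal to vehicle treated cultures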; settings: S. cerevisiae cln2 rad14 strain, hits give high values
# How it was run: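 Test compounds were added to cln2 rad14 yeast cultures; inhibition of growth was then determined by comparison with vehicle treatment.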
# [5] = NCI Yeast Anticancer Drug Screen. Data for the bub3 strain (AID 167); settings: S. cerevisiae bub3 mutant strain, hits give high values
# How it was run: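 Readout: yeast growth inhibition, expressed relative to vehicle-only wells. The test organism is a mutant strain from a panel with lesions in DNA repair or checkpoint genes.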
# [6] = NCI Yeast Anticancer Drug Screen. Data for the mlh1 rad18 strain (AID 175); settings: S. cerevisiae mlh1 rad18 strain growth inhibition, hits give high values
# How it was run: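 Inhibition values reflect reduced growth of mutant yeast versus vehicle-treated controls following compound exposure; the mutations affect DNA damage repair.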
# [7] = at 5.0 µM (retest, dose inferred, filed as 0.5)
# [8] = at 50.0 µM (retest, dose inferred, filed as 5.0)
Structure (SMILES),"growth inhibition [1, 7]","growth inhibition [1, 8]",growth inhibition ([1]; at 50.0 µM),"growth inhibition [2, 7]","growth inhibition [2, 8]",growth inhibition ([2]; at 50.0 µM),"growth inhibition [3, 7]","growth inhibition [3, 8]",growth inhibition ([3]; at 50.0 µM),"growth inhibition [4, 7]","growth inhibition [4, 8]",growth inhibition ([4]; at 50.0 µM),"growth inhibition [5, 7]","growth inhibition [5, 8]",growth inhibition ([5]; at 50.0 µM),"growth inhibition [6, 7]","growth inhibition [6, 8]",growth inhibition ([6]; at 50.0 µM)
Cc1c(C(=O)N(CCO)CCO)[n+](=O)c2ccccc2n1[O-],5%,3%,28.9%,13%,7%,-5.35%,38%,18%,14.7%,1%,2%,39%,3%,26%,-5.1%,31%,13%,65.7%
O=C1CSc2ccccc2-n2cccc21,5%,6%,9.55%,11%,8%,3.35%,6%,-4%,61.5%,32%,30%,-1.1%,77% (active),77% (active),-11.2%,5%,15%,1.95%
Cc1ccc2nn(-c3ccc(O)cc3)nc2c1,11%,45%,50.3%,16%,42%,22.6%,7%,38%,27%,6%,39%,29.3%,28%,69%,74.5% (active),12%,50%,74.2% (active)
CN(C)CCC(=O)N1C/C(=C\c2ccc(Cl)c(Cl)c2)C(=O)/C(=C/c2ccc(Cl)c(Cl)c2)C1,98% (active),97% (active),91.7% (active),99% (active),98% (active),89.8% (active),99% (active),97% (active),88.2% (active),98% (active),98% (active),90% (active),99% (active),98% (active),91.3% (active),99% (active),97% (active),88.9% (active)
Cc1c2ccccc2c(=O)n2c(-c3ccccn3)cccc12,-47%,-14%,46.8%,-20%,-16%,-1.2%,7%,-3%,77.8% (active),8%,26%,33.1%,-26%,-17%,30.8%,-43%,31%,-6.4%
O=C1OC2=C(CCc3nc(-c4ccccc4)sc32)C(N(c2ccccc2)c2ccccc2)C1(Cl)Cl (configuration not stated),-4%,11%,63.6%,-5%,12%,41.8%,1%,19%,73% (active),-13%,-15%,60.1%,0%,-3%,49%,2%,9%,68.7%
CC1(C)CC(=O)C(C=NC(=S)c2ccccc2)=C(O)C1,21%,27%,-43.3%,4%,13%,-54%,6%,9%,-37.1%,11%,14%,-0.6%,20%,32%,-13.4%,14%,27%,22.1%
CC(C)(C)C(=O)CC(=O)C(F)(F)C(F)(F)C(F)(F)F.[Ag],97% (active),98% (active),91.8% (active),99% (active),99% (active),93% (active),99% (active),99% (active),90% (active),92% (active),99% (active),89.6% (active),98% (active),98% (active),87.8% (active),98% (active),98% (active),88.4% (active)
O=C(CSc1nccc(=O)[nH]1)c1ccccc1,2%,24%,89.4% (active),1%,38%,81.7% (active),5%,7%,60.1%,-5%,4%,32.4%,-2%,40%,86% (active),4%,52%,40.8%
CCOC(=O)C(=Cc1ccccc1Br)C(=O)OCC,16%,92% (active),78.5% (active),33%,94% (active),92.5% (active),20%,-18%,96.5% (active),17%,93% (active),67.8%,26%,96% (active),95.7% (active),14%,97% (active),96.2% (active)
CCCN(CCC)C(=O)c1cccc2ccccc12,3%,7%,6.8%,4%,6%,-19.1%,1%,9%,44.5%,3%,22%,-1.9%,6%,28%,27.2%,6%,7%,7.5%
C1=C(c2ccccc2)[P+](c2ccccc2)(c2ccccc2)C=C(c2ccccc2)[P+]1(c1ccccc1)c1ccccc1,87% (active),98% (active),99.3% (active),89% (active),99% (active),99.7% (active),89% (active),99% (active),99.2% (active),44%,98% (active),98.2% (active),83% (active),99% (active),99.2% (active),83% (active),99% (active),99.2% (active)
Cc1c2cnccc2c(C)c2c1sc1ccccc12,92% (active),88% (active),96.5% (active),80% (active),96% (active),73.5% (active),87% (active),96% (active),90.2% (active),65%,91% (active),75.5% (active),56%,93% (active),81.3% (active),96% (active),92% (active),97.7% (active)
CCC(=O)OC1=C(Cl)C(=O)c2ccccc2C1=O,2%,98% (active),71.8% (active),4%,99% (active),27.2%,9%,99% (active),63.8%,2%,98% (active),0.15%,6%,99% (active),34.5%,14%,98% (active),55.4%
O=c1c2cc3c(cc2c2cccc4c2n1CCC4)OCO3,-1%,44%,71.2% (active),0%,12%,23.4%,-4%,13%,25.4%,-3%,6%,42.4%,2%,31%,20.4%,-2%,15%,53.7%
C/C(=N\Oc1ncc([N+](=O)[O-])c(O/N=C(\C)c2ccccc2)n1)c1ccccc1,52%,-24%,43.2%,37%,-11%,66.8%,53%,-10%,83% (active),28%,-20%,45.7%,48%,-16%,50.6%,54%,-11%,94.2% (active)
Cc1cccc2c(CC(=O)O)c[nH]c12,60%,98% (active),99.2% (active),76% (active),99% (active),99.5% (active),67%,99% (active),99.6% (active),73% (active),99% (active),99.2% (active),93% (active),97% (active),99.4% (active),92% (active),98% (active),99.3% (active)
O=[N+]([O-])c1ccc2c(c1)[nH]c1ccccc12,-138%,36%,93.2% (active),-45%,-32%,40.1%,-65%,-11%,73.8% (active),-57%,-63%,68.6%,-66%,-40%,69.2%,-139%,-10%,89% (active)
COc1ccc2oc(-c3ccc(OC)c(OC)c3OC)cc(=O)c2c1,-34%,-26%,15.7%,-47%,-12%,22%,-11%,50%,70% (active),-14%,9%,-4.55%,-15%,48%,51.2%,-39%,-7%,4.8%
